# EPAC2 agonist: agonists of human EPAC2 (RAPGEF4). Potency, µM (highest dose often 154 µM), hits mostly activators. EPAC2 activation, biochemical qHTS; response scale: 100% = 6.5 mM cAMP response. Q8WZA2. 360,000 compounds, 0.079% hits; further: nearly all actives have a fitted effect of over 50% in size
#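 Each well held 100 nM EPAC2, 250 nM RAP1B-BODIPY-GDP and 50 uM GDP. Fluorescence, read at 5-min intervals to 30 min, was referenced to a 6.5 mM cAMP positive control.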
# EPAC1 antagonist: antagonists of human EPAC1. O95398. EPAC1 GEF assay, Rap1b-BODIPY-GDP exchange fluorescence. Potency, µM (highest dose often 115 µM), hits mostly inhibitors. 360,000 compounds, 0.14% hits; further: nearly all actives have a fitted effect of over 50% in size
# Target sequence (O95398 whole entry, looked up): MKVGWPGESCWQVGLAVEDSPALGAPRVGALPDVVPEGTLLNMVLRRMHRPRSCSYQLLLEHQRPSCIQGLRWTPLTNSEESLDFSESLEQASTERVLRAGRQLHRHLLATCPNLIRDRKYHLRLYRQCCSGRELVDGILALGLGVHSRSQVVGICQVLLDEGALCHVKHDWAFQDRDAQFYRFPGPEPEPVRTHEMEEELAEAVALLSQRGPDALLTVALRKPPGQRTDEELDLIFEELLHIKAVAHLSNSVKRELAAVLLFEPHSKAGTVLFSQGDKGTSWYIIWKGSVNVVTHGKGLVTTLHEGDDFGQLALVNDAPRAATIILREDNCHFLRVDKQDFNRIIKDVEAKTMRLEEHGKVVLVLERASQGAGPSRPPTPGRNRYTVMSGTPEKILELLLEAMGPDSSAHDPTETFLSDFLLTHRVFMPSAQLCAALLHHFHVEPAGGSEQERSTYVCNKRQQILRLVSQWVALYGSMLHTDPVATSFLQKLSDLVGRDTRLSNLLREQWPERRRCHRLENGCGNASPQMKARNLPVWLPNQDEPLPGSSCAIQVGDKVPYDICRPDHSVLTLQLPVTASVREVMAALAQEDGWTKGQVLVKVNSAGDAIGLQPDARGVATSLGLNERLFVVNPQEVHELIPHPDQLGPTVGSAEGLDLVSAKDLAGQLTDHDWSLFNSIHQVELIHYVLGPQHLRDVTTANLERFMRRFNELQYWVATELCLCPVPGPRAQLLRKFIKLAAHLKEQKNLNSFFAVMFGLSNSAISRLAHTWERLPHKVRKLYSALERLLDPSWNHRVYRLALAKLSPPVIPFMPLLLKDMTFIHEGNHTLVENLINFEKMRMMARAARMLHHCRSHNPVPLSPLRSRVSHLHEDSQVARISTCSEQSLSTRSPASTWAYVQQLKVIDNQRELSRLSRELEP
# Coupling enz: coupling enzyme interference in Giardia aldolase counter-screen; coupling enzyme system counterscreen, AmpLite Red fluorescence; activity change, negative = inhibition, % at 58.2 µM, hits read low; 290,000 compounds, 0.67% hits; AID 2472; in the data active means activity change below about -30%
#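 Activity here indicates interference with the coupling reaction, not aldolase inhibition. Compounds at 57.5 uM final met coupling enzymes for 10 min at RT; substrate and AmpLite Red detection followed, with a 525/598 nm fluorescence read after 20 min.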
# USP1 inh: USP1/UAF1 (human) deubiquitinase inhibition; recombinant USP1/UAF1, Ub-Rhodamine cleavage fluorescence; Potency, µM (series often up to 57.1 µM), usual class: inhibitors; 390,000 compounds, 0.23% hits; AID 743255; further: nearly all actives have a fitted effect of over 60% in size
#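 High-throughput fluorogenic screen: 1nM USP1/UAF1 complex, Ub-Rho substrate 150nM final, 50mM HEPES pH 7.8 with 0.5mM EDTA, 0.1 mg/ml BSA, 1mM TCEP and 0.01% Tween-20.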
# EPAC2 antagonist: EPAC2 (human) antagonism; Q8WZA2; EPAC2 GEF exchange of Rap1B-BODIPY-GDP, fluorescence; Potency, µM (titrated, usually from 114 µM), hits mostly inhibitors; 360,000 compounds, 0.18% hits; further: nearly all actives have a fitted effect of over 45% in size
# EPAC1 ag: activates human EPAC1 exchange factor | O95398 | EPAC1 agonist qHTS, biochemical assay; response scale: 100% = response to 6.5 mM cAMP | Potency, µM (highest dose often 154 µM), actives largely listed as activators | 360,000 compounds, 0.073% hits; further: nearly all actives have a fitted effect of over 60% in size
#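 EPAC1 100 nM, Rap1B–BODIPY-GDP 250 nM, unlabeled GDP 50 uM; compound titration; 5 min RT; kinetic read ex480/em540 at 5-min intervals ×30 min; data normalized to 6.5 mM cAMP agonist control.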
# Hits are given with their value; 0 = inactive; ? = inconclusive; - = not tested or not shown; [ ] = remark or other dose. Sampled rows, rich in hits. Any-hit rate of the full collection: about 0.87%. Unless noted, the call rests on the fitted dose curve; in most records, active means well fitted curve in the direction sought with a large enough effect; inconclusive means small, poorly fitted or top-dose-only effect, or another doubt; inactive means no such curve, though single readings can be large; an effect the other way counts as inactive or inconclusive.
SMILES,EPAC2 agonist,EPAC1 antagonist,Coupling enz,USP1 inh,EPAC2 antagonist,EPAC1 ag
Cc1ccc(C)c(NC(=O)CSc2nc3nc(-c4cccs4)cc(C(F)(F)F)c3c(=O)[nH]2)c1,0,0,0,?,0,0
Cc1cc2nc3c(=O)n(CCc4ccccc4)c(=O)[nH]c3nc2cc1N,100µM,0,0,18µM,0,?
COc1ccc(OC)c2[nH]c(=O)c(CCNS(=O)(=O)c3ccc(C)cc3)cc12,0,0,-30,0,0,0
CCCC(=O)OC1CC(C)N(C(=O)c2ccccc2)c2ccc(C)cc21 (stereo not given),0,0,0,0,25µM,0
Cc1nn(-c2ccccc2)c2c1C1(C(=O)N(C(C)C)c3ccccc31)C(C#N)=C(N)O2 (stereo not given),0[15.6 µM],0,-55,0,0,0
COc1ccc2c(c1)Cc1sc(NC(=O)c3ccccc3)nc1-2,0,0,-35.7,?,0,0
CCOc1ccc(S(=O)(=O)Nc2cccc(C(=O)NCC(C)(C)N3CCOCC3)c2)cc1,0,0,-,0,0,0
S=C(NCc1ccccc1)N1CCc2ccccc2C1,0,0,0,0,0,0
Cc1cc(C)n(-c2ccc(C(=O)N3CC(C)OC(C)C3)cc2)n1 (stereo not given),0,0,0,0,0,0
Cc1cc(/C=C2\SC(=S)NC2=O)cc(C)c1O,0,?,0,0,16µM,0
NC(=O)c1sc(=S)n2c1[nH]c(=O)c1sccc12,0,?,0,0,39.8µM,0
Oc1ccc(/C=N/Nc2cc(N3CCOCC3)nc(N3CCOCC3)n2)cc1,0,0,-,0,0,0
CC(=O)Nc1ccc(S(=O)(=O)N2CCN(c3cc(C)nc4ncnn34)CC2)cc1,0,0,0,0,0,0
COc1cccc(C2C(C(=O)/C=C/c3ccco3)=C(O)C(=O)N2CCN2CCOCC2)c1 (stereo not given),0,0,-33,0,0,0
Cc1ccc(/C=[N+](\[O-])c2ccc(N(C)C)cc2)c2nsnc12,0,?,-41,?,0,0
COc1c2c(cc3c1C(c1c(O)c4ccccc4oc1=O)N(C)CC3)OCO2 (stereo not given),-,-,0,-,-,-
Cc1cccc(N(CC(=O)NCc2ccc3c(c2)OCO3)C(=O)CCC(=O)Nc2ccccn2)c1C,0,0,0,0,0,0
O=C(N/N=C/c1ccc(-c2ccc(S(=O)(=O)Nc3ncccn3)cc2)o1)c1cc2ccccc2cc1O,0,13µM,0,?,0,0
Cc1c(C(=O)N2CCCC2)oc2c1-c1nn(CC(=O)NCCCOC(C)C)cc1CC2,0,0,-,?,0,0
O=C1NC(=S)SC1=Cc1ccccc1Cl,0,?,-,0,35µM,0
Cc1ncc(CCl)c2c1OC(C)(C)OC2,0,0,-38,0,0,0
N#Cc1cc(C(=O)c2cc(F)ccc2O)cn(-c2nccs2)c1=O,112µM,0,0,25µM,0,?
CCCCCn1c(NC(=O)c2ccco2)c(S(=O)(=O)c2ccc(C)cc2)c2nc3ccccc3nc21,0,?,0,?,0,0
Cc1cc(C)c(OCCCCN(C)Cc2ccccc2)c(C)c1,0,0,0,0,0,0
Cc1cc(/C=C2\SC(=S)NC2=O)c(C)n1-c1ccc(O)cc1,0,?,0,0,?,0
SMILES,EPAC2 agonist,EPAC1 antagonist,Coupling enz,USP1 inh,EPAC2 antagonist,EPAC1 ag
COc1ccc(C(CC(=O)Nc2cc(C)ccn2)N2Cc3ccccc3C2=O)cc1 (stereo not given),0,0,0,0,0,0
c1ccc(N2CCN(c3ccc4nncn4n3)CC2)nc1,0,0,0,0,0,0
Cc1cc(C)c(C)c(S(=O)(=O)NCCCN2CCCC2=O)c1C,0,0,0,0,0,0
N#Cc1c(N)n(CCNC(=O)c2cccs2)c2nc3ccccc3nc12,0,0,0,0,0,0
CCC(NC(C)C)C(O)c1ccc(O)c(O)c1 (stereo not given),0,0,-53.1,?,0,0
Cc1ccccc1C(=O)c1cccn1CC(=O)NCC(C)c1ccccc1 (stereo not given),0,0,0,0,0,0
O=C(Nc1ccc(Cl)cc1C(=O)O)c1ccc2c(c1)C(=O)N(Cc1ccco1)C2=O,0,79.4µM,0,0,?,0
CCc1nc2ccc(C(=O)N3CCN(c4ccccc4)CC3)cc2nc1CC,0,0,-,0,0,0
CC(C)CCNc1c(-c2cccs2)nc2ccccn12,0,0,0,0,44.7µM,0
COC1=CC(=O)C(C(=O)c2ccccc2)=CC1=O,-,-,-67,-,-,-
Cc1nn(C(C)C)c(C)c1[C@@H]1C[C@H]2CN(Cc3cccc(Cl)c3)C(=O)[C@]23CCCN13,0,0,0,0,0,0
CCOc1ccc(N2CSC3=C(C#N)C(c4ccco4)CC(=O)N3C2)cc1 (stereo not given),0,0,0,0,0,0
Cc1ccc(NC(=O)c2oc3ccc(S(=O)(=O)N4CCOCC4)cc3c2C)cc1C,0,0,0,0,0,0
COC1=C(Nc2ccc(OC)cc2)C(=O)c2ccccc2C1=O,0,0,-33.8,0,0,0
CC1CCc2[nH]c3ccc(C(=O)N4CCCC(C(F)(F)F)C4)cc3c2C1 (stereo not given),0,?,-,0,0,112µM
Cc1ccc(NC2=CC(=O)C(=O)c3ccccc32)cc1,0,0,-56,25µM,0,0
CC1CCCC(C)N1C(=O)c1ccc2c(c1)S(=O)(=O)c1ccccc1C2=O (stereo not given),0,0,0,0,0,0
Cc1[nH][nH]c(=O)c1C(c1ccc(Br)cc1)c1c(C)[nH][nH]c1=O,0,0,0,0,0,0
CCOC(=O)c1c(C)oc2c1c(CN1CCN(C(=O)OCC)CC1)c(O)c1ccccc12,0,0,0,0,0,0
CCC(C)NC(=O)CN1C(=O)c2cccc3cccc1c23 (stereo not given),0,0,0,0,0,0
CCC[n+]1cn(/C(C(=S)Nc2cccc(Cl)c2C)=C(/[O-])c2ccc(OC)c(OC)c2)c2ccccc21,0,?,0,0,0,0
COCCCn1c(=O)/c(=C\c2ccccc2OC(C)C)s/c1=C(/C#N)C(=O)Nc1ccc(C(=O)O)cc1,0,0,0,0,0,112µM
O=C(c1ccco1)N(CCC(c1ccccc1)c1ccco1)Cc1ccco1 (stereo not given),0,?,0,?,0,0
Cc1cc(NS(=O)(=O)c2ccc(NC(=O)c3cc4cc(Br)ccc4oc3=O)cc2)no1,0,0,0,0,0,0
CC1=NN(c2ccccc2)C(=O)/C1=C/c1c(O)n(-c2ccc(F)c(Cl)c2)[nH]c1=O,0,50µM,0,0,89µM,0
SMILES,EPAC2 agonist,EPAC1 antagonist,Coupling enz,USP1 inh,EPAC2 antagonist,EPAC1 ag
CCOc1cc(CNc2ccc3cn[nH]c3c2)ccc1OC,0,?,-55,?,0,0
CCN(C(=O)COC(=O)c1cnc(C)cn1)C1CCS(=O)(=O)C1 (stereo not given),0,0,-,0,0,0
Nc1ccc2c(c1)OCCOCCOCCOCCOCCO2,0,0,-49,?,0,0
O=C(c1ccc2nc(-c3ccco3)c(-c3ccco3)nc2c1)N1CCN(c2ccccc2)CC1,0,0,-40.0,0,0,0
CCN(C(=S)Nc1cccnc1)c1ccccc1,0,0,0,0,0,0
O=C(CCC1CCN(C(=O)c2cncs2)CC1)Nc1ccccc1,0,0,-,0,0,0
CC(=O)Nc1ccc(S(=O)(=O)NC2=C(N3CCN(c4ccc(F)cc4)CC3)C(=O)c3ccccc3C2=O)cc1,0,0,-55.9,?,0,0
